What was measured:
Test in all cases: DAPPL (digital affinity profiling via proximity ligation, sequencing); 10 mM Tris-HCl pH 7.5, 50 mM NaCl, 1 mM DTT, 4% glycerol, room temperature, 30 min; GST-TFs on glutathione beads, 16-mer random dsDNA library, 0.1% formaldehyde crosslink after washing; high values mean tight binding
Conditions in all cases: protein: recombinant; tags: N-terminal GST; dsDNA, one strand shown
ERF = molecular target: T1, ERF (Homo sapiens, UniProt P50548 1-548)
T1 sequence: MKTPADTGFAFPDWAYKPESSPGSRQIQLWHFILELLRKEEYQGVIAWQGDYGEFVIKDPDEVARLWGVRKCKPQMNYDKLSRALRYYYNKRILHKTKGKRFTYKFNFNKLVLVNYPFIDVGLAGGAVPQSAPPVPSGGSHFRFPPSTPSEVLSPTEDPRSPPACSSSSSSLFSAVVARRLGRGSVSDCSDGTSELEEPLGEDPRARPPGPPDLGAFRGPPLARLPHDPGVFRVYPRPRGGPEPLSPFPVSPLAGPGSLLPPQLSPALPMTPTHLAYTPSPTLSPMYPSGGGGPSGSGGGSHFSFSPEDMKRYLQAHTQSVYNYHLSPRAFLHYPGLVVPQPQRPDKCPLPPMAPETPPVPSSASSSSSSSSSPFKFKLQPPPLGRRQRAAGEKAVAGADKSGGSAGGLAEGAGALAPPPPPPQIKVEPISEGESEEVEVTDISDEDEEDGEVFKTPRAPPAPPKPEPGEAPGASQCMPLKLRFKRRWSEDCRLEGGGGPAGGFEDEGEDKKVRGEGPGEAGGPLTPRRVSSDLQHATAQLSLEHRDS
Outline: (§1)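 Binding signal is given per hexamer as its read frequency for a factor divided by its frequency in the tag-only sample. GST-fused human transcription factors were expressed in yeast, captured on glutathione beads, barcoded with DNA and pooled with that sample, then incubated with 200 nmole of a 16-mer random double-stranded DNA library in Tris/NaCl/DTT/glycerol buffer for 30 min at room temperature. The pools were then washed, crosslinked, proximity-ligated, amplified by PCR and sequenced on an Illumina NextSeq500.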

ETV3L = molecular target: T2, ETV3L (Homo sapiens, UniProt Q6ZN32 1-361)
T2 sequence: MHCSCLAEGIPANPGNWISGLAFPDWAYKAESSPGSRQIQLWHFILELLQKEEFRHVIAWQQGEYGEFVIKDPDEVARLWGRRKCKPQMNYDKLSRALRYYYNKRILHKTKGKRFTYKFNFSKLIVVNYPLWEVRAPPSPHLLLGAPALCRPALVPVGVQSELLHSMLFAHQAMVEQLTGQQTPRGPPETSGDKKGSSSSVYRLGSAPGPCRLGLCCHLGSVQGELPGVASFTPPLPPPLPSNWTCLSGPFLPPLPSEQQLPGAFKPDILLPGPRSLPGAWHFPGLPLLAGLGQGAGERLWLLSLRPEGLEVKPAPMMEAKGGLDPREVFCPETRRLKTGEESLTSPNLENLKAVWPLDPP
Outline: as §1

ETS2 = molecular target: T3, ETS2 (Homo sapiens, UniProt P15036 1-469)
T3 sequence: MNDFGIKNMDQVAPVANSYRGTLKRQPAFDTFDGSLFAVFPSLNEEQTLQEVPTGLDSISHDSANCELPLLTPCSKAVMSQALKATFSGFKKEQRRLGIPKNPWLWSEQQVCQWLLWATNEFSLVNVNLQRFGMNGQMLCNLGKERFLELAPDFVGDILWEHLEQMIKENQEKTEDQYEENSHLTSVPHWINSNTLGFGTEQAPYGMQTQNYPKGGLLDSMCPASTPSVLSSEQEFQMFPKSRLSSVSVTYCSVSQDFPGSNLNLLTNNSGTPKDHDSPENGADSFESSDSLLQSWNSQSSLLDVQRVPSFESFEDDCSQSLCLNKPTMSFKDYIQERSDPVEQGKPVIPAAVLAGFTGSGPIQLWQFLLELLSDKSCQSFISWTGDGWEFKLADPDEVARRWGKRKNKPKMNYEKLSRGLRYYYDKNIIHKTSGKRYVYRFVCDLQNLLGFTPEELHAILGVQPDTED
Outline: as §1

SPDEF = molecular target: T4, SPDEF (Homo sapiens, UniProt O95238 1-335)
T4 sequence: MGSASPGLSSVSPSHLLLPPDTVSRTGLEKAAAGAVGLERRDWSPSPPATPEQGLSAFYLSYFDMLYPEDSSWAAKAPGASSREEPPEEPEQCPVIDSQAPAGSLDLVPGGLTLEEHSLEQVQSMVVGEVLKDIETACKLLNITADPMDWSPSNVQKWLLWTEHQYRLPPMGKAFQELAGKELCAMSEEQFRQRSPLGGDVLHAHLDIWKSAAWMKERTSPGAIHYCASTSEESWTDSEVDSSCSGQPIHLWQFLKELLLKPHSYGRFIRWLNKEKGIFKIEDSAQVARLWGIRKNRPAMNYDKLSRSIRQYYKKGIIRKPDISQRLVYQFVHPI
Outline: as §1

ETV7 = molecular target: T5, ETV7 (Homo sapiens, UniProt Q9Y603 1-341)
T5 sequence: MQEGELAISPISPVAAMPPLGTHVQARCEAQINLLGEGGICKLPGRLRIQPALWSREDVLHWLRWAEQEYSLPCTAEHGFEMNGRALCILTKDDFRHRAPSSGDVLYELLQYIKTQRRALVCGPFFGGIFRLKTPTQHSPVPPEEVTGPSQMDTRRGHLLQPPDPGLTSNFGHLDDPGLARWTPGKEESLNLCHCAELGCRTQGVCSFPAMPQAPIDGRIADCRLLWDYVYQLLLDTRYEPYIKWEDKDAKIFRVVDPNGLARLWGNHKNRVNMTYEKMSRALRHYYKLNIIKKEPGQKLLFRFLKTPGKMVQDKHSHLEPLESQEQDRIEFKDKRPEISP
Outline: as §1

ELF5 = molecular target: T6, ELF5 (Homo sapiens, UniProt Q9UKW6-2 1-255)
T6 sequence: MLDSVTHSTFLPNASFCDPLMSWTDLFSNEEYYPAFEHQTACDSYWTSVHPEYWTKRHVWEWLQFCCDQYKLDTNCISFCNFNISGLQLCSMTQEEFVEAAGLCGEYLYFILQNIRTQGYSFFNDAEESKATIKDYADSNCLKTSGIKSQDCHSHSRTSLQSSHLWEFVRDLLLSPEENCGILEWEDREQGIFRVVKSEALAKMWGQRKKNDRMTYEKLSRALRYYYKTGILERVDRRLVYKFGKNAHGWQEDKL
Outline: as §1

ETV3 = molecular target: T7, ETV3 (Homo sapiens, UniProt P41162-2 1-143)
T7 sequence: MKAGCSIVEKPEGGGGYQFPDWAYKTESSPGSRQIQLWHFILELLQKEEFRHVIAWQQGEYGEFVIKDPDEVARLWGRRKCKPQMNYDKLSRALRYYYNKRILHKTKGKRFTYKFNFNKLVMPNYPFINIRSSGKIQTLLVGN
Outline: as §1

ETV6 = ETV6 (Homo sapiens, UniProt P41212 1-452)
Outline: as §1

Sequence of ETV6 (P41212 whole entry): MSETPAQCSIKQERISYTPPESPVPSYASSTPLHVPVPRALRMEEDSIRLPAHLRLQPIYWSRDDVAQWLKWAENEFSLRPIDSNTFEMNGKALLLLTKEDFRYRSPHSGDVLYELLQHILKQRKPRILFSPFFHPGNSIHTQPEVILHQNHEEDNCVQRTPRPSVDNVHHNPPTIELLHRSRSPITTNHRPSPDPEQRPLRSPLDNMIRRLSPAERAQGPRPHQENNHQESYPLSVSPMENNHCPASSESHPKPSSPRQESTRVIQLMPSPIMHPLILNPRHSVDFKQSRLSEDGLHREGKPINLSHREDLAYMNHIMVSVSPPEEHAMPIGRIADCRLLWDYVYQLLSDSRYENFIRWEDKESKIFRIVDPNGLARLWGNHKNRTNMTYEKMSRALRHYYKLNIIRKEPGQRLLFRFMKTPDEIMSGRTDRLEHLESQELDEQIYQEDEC

Sequence | binding signal (ERF) | binding signal (ETV3L) | binding signal (ETS2) | binding signal (SPDEF) | binding signal (ETV7) | binding signal (ELF5) | binding signal (ETV3) | binding signal (ETV6)
TAGCTT | 1.29 fold enrichment (6-mer frequency, TF over GST control) | 1.24 fold enrichment (6-mer frequency, TF over GST control) | 1.29 fold enrichment (6-mer frequency, TF over GST control) | 1.08 fold enrichment (6-mer frequency, TF over GST control) | 1.16 fold enrichment (6-mer frequency, TF over GST control) | 1.22 fold enrichment (6-mer frequency, TF over GST control) | 1.16 fold enrichment (6-mer frequency, TF over GST control) | 1.28 fold enrichment (6-mer frequency, TF over GST control)
TGCTTT | 1.29 fold enrichment (6-mer frequency, TF over GST control) | 1.11 fold enrichment (6-mer frequency, TF over GST control) | 1.07 fold enrichment (6-mer frequency, TF over GST control) | 1.02 fold enrichment (6-mer frequency, TF over GST control) | 1.19 fold enrichment (6-mer frequency, TF over GST control) | 1.15 fold enrichment (6-mer frequency, TF over GST control) | 1.14 fold enrichment (6-mer frequency, TF over GST control) | 1.1 fold enrichment (6-mer frequency, TF over GST control)
GCCTAC | 1.12 fold enrichment (6-mer frequency, TF over GST control) | 1.29 fold enrichment (6-mer frequency, TF over GST control) | 1.23 fold enrichment (6-mer frequency, TF over GST control) | 1.12 fold enrichment (6-mer frequency, TF over GST control) | 1.08 fold enrichment (6-mer frequency, TF over GST control) | 1.17 fold enrichment (6-mer frequency, TF over GST control) | 1.3 fold enrichment (6-mer frequency, TF over GST control) | 1.19 fold enrichment (6-mer frequency, TF over GST control)
TGTAAT | 1.14 fold enrichment (6-mer frequency, TF over GST control) | 1.18 fold enrichment (6-mer frequency, TF over GST control) | 1.23 fold enrichment (6-mer frequency, TF over GST control) | 1.25 fold enrichment (6-mer frequency, TF over GST control) | 1.26 fold enrichment (6-mer frequency, TF over GST control) | 1.22 fold enrichment (6-mer frequency, TF over GST control) | 1.05 fold enrichment (6-mer frequency, TF over GST control) | 1.22 fold enrichment (6-mer frequency, TF over GST control)
ACTCGT | 1.25 fold enrichment (6-mer frequency, TF over GST control) | 1.26 fold enrichment (6-mer frequency, TF over GST control) | 1.27 fold enrichment (6-mer frequency, TF over GST control) | 1.14 fold enrichment (6-mer frequency, TF over GST control) | 1.26 fold enrichment (6-mer frequency, TF over GST control) | 1.24 fold enrichment (6-mer frequency, TF over GST control) | 1.21 fold enrichment (6-mer frequency, TF over GST control) | 1.16 fold enrichment (6-mer frequency, TF over GST control)
ATACAG | 1.16 fold enrichment (6-mer frequency, TF over GST control) | 1.1 fold enrichment (6-mer frequency, TF over GST control) | 1.17 fold enrichment (6-mer frequency, TF over GST control) | 1.21 fold enrichment (6-mer frequency, TF over GST control) | 1.18 fold enrichment (6-mer frequency, TF over GST control) | 1.17 fold enrichment (6-mer frequency, TF over GST control) | 1.18 fold enrichment (6-mer frequency, TF over GST control) | 1.12 fold enrichment (6-mer frequency, TF over GST control)
TTCCGA | 1.5 fold enrichment (6-mer frequency, TF over GST control) | 1.48 fold enrichment (6-mer frequency, TF over GST control) | 1.67 fold enrichment (6-mer frequency, TF over GST control) | 1.47 fold enrichment (6-mer frequency, TF over GST control) | 1.64 fold enrichment (6-mer frequency, TF over GST control) | 1.78 fold enrichment (6-mer frequency, TF over GST control) | 1.68 fold enrichment (6-mer frequency, TF over GST control) | 1.85 fold enrichment (6-mer frequency, TF over GST control)
TTGAAT | 1.05 fold enrichment (6-mer frequency, TF over GST control) | 1.01 fold enrichment (6-mer frequency, TF over GST control) | 1.06 fold enrichment (6-mer frequency, TF over GST control) | 1.17 fold enrichment (6-mer frequency, TF over GST control) | 1.09 fold enrichment (6-mer frequency, TF over GST control) | 1.09 fold enrichment (6-mer frequency, TF over GST control) | 1.02 fold enrichment (6-mer frequency, TF over GST control) | 1.03 fold enrichment (6-mer frequency, TF over GST control)

From publication PMC7862700, “An all-to-all approach to the identification of sequence-specific readers for epigenetic DNA modifications on cytosine”
